Out of some 2,100 compounds screened, about 1,100 (52%) were called active. Another 27% or so got no clear call; they are omitted. The set was probably picked from earlier hits. Some of the results follow. Unmarked numbers belong to inactive results. The call rests on the fitted dose curve; in most records, active means well fitted inhibition curve with a large enough effect; inconclusive means small, poorly fitted or top-dose-only effect; inactive means no such curve, though single readings can be large or run the other way.
biological target: DNA dC->dU-editing enzyme APOBEC-3G (Homo sapiens) (UniProt Q9HC16); test: qHTS for inhibitors of Vif-A3G interactions: Cherry picks counterscreen; conditions: HeLa A3G-eYFP + Vif (tagged APOBEC3G with the HIV-1 protein that degrades it), eYFP fluorescence, 24 h;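 further: hits raise yellow fluorescence by blocking Vif-driven A3G-eYFP degradation; nearly all actives have a fitted effect of over 70% in size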;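 on max response: max response given as percent of control signal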
Sequence (Q9HC16 whole entry, looked up): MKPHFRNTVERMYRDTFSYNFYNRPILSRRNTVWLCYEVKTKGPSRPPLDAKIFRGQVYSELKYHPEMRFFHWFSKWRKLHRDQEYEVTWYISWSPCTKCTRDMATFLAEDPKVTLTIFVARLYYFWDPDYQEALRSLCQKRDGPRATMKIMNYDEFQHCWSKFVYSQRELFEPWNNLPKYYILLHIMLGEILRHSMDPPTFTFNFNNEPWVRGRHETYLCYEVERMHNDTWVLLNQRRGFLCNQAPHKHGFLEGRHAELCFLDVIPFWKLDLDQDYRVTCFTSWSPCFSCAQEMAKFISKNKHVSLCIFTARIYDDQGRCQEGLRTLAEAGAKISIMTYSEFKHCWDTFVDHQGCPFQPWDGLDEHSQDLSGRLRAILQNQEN
How it was run: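 Readout is eYFP fluorescence (488 nm excitation, 500-530 nm emission) measured on Acumen Explorer after 24 h compound exposure, several concentrations, at 37 deg C. Cells: HeLa stably co-expressing Vif and C-terminally eYFP-tagged A3G; MG132 positive control.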
Potency means the concentration at half of the fitted maximal effect.

Question: With `Cc1cc(NC(=O)Nc2nnc(N(C)Cc3ccccc3)s2)ccc1Br` as the compound, how does the max response read?
Answer: 20.9%

Question: For `CCN(CC)c1ccc(/C=C2\SC(N)=NC2=O)cc1`, which Potency is on record?
Answer: 7.9 µM (active)

Question: Which Potency does the source give for `C=CCn1c(SCc2c(C)noc2C)nc2cc(C(=O)O)ccc2c1=O` here?
Answer: 17.7 µM (active)

Question: With `Cc1ccc2c(Cl)c(C)c(N3CCCC3)nc2n1` as the compound, how does the max response read?
Answer: -28.8%

Question: With `COc1cc(/C=N/Nc2cc(C)nc(NS(=O)(=O)c3ccccc3)n2)ccc1O` as the compound, how does the max response read?
Answer: -5.07%

Question: For `COc1ccc(C2CC(c3ccncc3)=NN2c2ccc(S(N)(=O)=O)cc2)cc1` (stereo unspecified), which Potency is on record?
Answer: 5.17 µM (active)

Question: With `O=[N+]([O-])c1ccccc1C1Nc2cccc3cccc(c23)N1` as the compound, how does the max response read?
Answer: 7.07%

Question: How did the Potency turn out when `N#CC1=C(N)C(C#N)(C#N)[C@H](c2c(F)cccc2F)[C@H]2CC3(CC=C12)OCCO3` was run?
Answer: 16.4 µM (active)

Question: How did the Potency turn out when `Cc1cc(C)c(NC(=O)Cn2c(=O)n(Cc3ccc(C(=O)NCc4ccco4)cc3)c(=O)c3sccc32)c(C)c1` was run?
Answer: 18.4 µM (active)

Question: How did the Potency turn out when `O=c1[nH]ncc2c3ccccc3n(Cc3cccc(Cl)c3)c12` was run?
Answer: 18.4 µM (active)

Question: Which Potency does the source give for `COc1cc2c(c(OC)c1OC)-c1ccc(N(C)CC(OC)OC)c(=O)cc1[C@@H](NC(C)=O)CC2` here?
Answer: 0.559 µM (active)

Question: How did the Potency turn out when `Cc1cc(N(C)C)c(C)cc1/C=C/c1ccnc2ccccc12` was run?
Answer: 10.3 µM (active)

Question: How did the max response turn out when `CCOC(=O)c1cnc(-n2nc(C)cc2C)nc1NNc1cc(C)nc(-c2ccccc2)n1` was run?
Answer: 14.5%

Question: For `Cc1ccc(NC(=S)NC(=O)c2ccc(F)cc2)cc1S(=O)(=O)Nc1cccc(Cl)c1`, which max response is on record?
Answer: -21.2%

Question: Which max response does the source give for `CCCn1c(C2CCCN2c2nc(-c3cccc(Br)c3)cs2)nc2ccccc21` (stereo unspecified) here?
Answer: -7.22%

Question: For `CCCN1C(=O)C(Cc2nc3ccccc3c(=O)n2CC)c2cc(Br)ccc21` (stereo unspecified), which max response is on record?
Answer: 11.6%

Question: With `CCOC(=O)Nc1ccc2nc(-c3cscn3)[nH]c2c1` as the compound, how does the Potency read?
Answer: 8.86 µM (active)

Question: With `Cc1ccc(F)c(S(=O)(=O)NC(=O)C2(C)CCN2C(=O)Cc2ccc(Cl)cc2Cl)c1` (stereo unspecified) as the compound, how does the max response read?
Answer: 13%

Question: With `COc1cc2c(cc1OC)C(C)N(C(=O)c1cc(Cl)nc(Cl)c1)CC2` (stereo unspecified) as the compound, how does the Potency read?
Answer: 12.5 µM (active)

Question: `Cc1noc(C)c1COc1ccc(C(=O)NNC(=O)c2ccccc2F)cc1` was tested. Which Potency did it give?
Answer: 8.86 µM (active)

Question: Which Potency does the source give for `Cc1ccc(C(=O)c2cc([N+](=O)[O-])ccc2N2CCN(C)CC2)cc1` here?
Answer: 7.04 µM (active)

Question: With `Cc1nc(-c2ccc(Cl)cc2)sc1C(=O)NN` as the compound, how does the Potency read?
Answer: 15.8 µM (active)

Question: With `CCOc1cc(/C=C(/C#N)C(=O)Nc2ccc(O)cc2)cc(Br)c1O` as the compound, how does the Potency read?
Answer: 17.7 µM (active)

Question: With `O=C(N/N=C/c1cccs1)c1n[nH]c2c1CCC2` as the compound, how does the Potency read?
Answer: 4.44 µM (active)

Question: With `CCCCN1C(=O)/C(=C2/Sc3ccccc3N2C)S/C1=N\c1ncn[nH]1` as the compound, how does the Potency read?
Answer: 20.6 µM (active)

Question: Which max response does the source give for `Cn1c(=S)c2[nH]c(SCCN3CCCC3)nc2n(C)c1=O` here?
Answer: 14.3%

Question: With `O=C(NCc1cccc(F)c1)c1cccc2c1C(=O)c1ccc(N3CCCC3)cc1S2(=O)=O` as the compound, how does the Potency read?
Answer: 17.7 µM (active)

Question: `COc1ccc(/C=C/c2ccnc3ccccc23)c(OC)c1` was tested. Which Potency did it give?
Answer: 16.4 µM (active)

Question: Which max response does the source give for `CN1/C(=C\C=C2/SC(=S)N(CC(=O)O)C2=O)C(C)(C)c2ccccc21` here?
Answer: 52.2%

Question: `COc1ccccc1-c1nnc2sc(-c3cc4ccccc4o3)nn12` was tested. Which Potency did it give?
Answer: 1.98 µM (active)

Question: Which Potency does the source give for `CN(C)c1ccc(/C=C/C(=O)c2c(O)c3ccccc3oc2=O)cc1` here?
Answer: 1.3 µM (active)

Question: How did the max response turn out when `c1cncc(-c2nc(NCc3cccs3)c3ccccc3n2)c1` was run?
Answer: -5.92%

Question: How did the Potency turn out when `COc1ccc2c(c1)/C(=C/c1cc(OC)c(OC)c(OC)c1)C(=O)N2` was run?
Answer: 3.53 µM (active)

Question: How did the Potency turn out when `Nc1c(N(CCC2=CCCCC2)C(=O)c2ccc([N+](=O)[O-])o2)c(=O)[nH]c(=O)n1Cc1ccccc1` was run?
Answer: 13 µM (active)

Question: With `O=C(N/N=C/c1sc(=O)n(Cc2ccc(Br)cc2)c1Cl)c1ccco1` as the compound, how does the max response read?
Answer: -16.3%

Question: With `COc1cc(C2Nc3ccc4ncccc4c3C3=C2C(=O)CCC3)cc(OC)c1O` (stereo unspecified) as the compound, how does the Potency read?
Answer: 11.2 µM (active)

Question: With `CSc1nc2ccccc2cc1/C=C(\C#N)c1ccccc1` as the compound, how does the Potency read?
Answer: 6.27 µM (active)

Question: With `CC(=O)c1c(C)[nH]c(C(=O)Nc2ccc(Cl)cc2F)c1C` as the compound, how does the max response read?
Answer: -22.8%

Question: How did the max response turn out when `O=C(N=c1ccn(-c2nc3ccccc3nc2NS(=O)(=O)c2ccccc2)cc1)c1cccs1` was run?
Answer: 0.295%

Question: For `Cc1ccc(S(=O)(=O)Nc2cc(-c3nn(C)c(=O)c4ccccc34)ccc2N2CCOCC2)cc1`, which Potency is on record?
Answer: 15.8 µM (active)

Question: For `Cc1ccc(C)c(NC(=O)Cn2cc(S(=O)(=O)Cc3cccc(Cl)c3)c3ccccc32)c1`, which Potency is on record?
Answer: 18.4 µM (active)

Question: Which Potency does the source give for `COc1ccc(/C=N/NC(=O)c2cccnc2)cc1CSc1ccccn1` here?
Answer: 5.59 µM (active)

Question: Which max response does the source give for `Cc1ccc(-c2ccc(/C=N/NC(N)=S)o2)cc1` here?
Answer: -14.5%

Question: For `Cc1noc(C)c1COc1ccc(C(=O)NNC(=O)c2ccccc2)cc1`, which Potency is on record?
Answer: 5.59 µM (active)

Question: How did the max response turn out when `O=C(Nc1nc(-c2ccccn2)cs1)C1CCCC1` was run?
Answer: -16.3%

Question: `CC(C)n1cnc2c(NCc3ccccc3)cc(N[C@H](C)CO)cc21` was tested. Which Potency did it give?
Answer: 15.8 µM (active)

Reference: PubChem BioAssay AID651813 (National Center for Advancing Translational Sciences (NCATS), 2012)
